A selection: hits, their analogues and other compounds. The true share with any hit is near 1.3%.
CRFR2-BP ag = agonists of CRF-BP/CRF-R2 complex, primary screen, cell-based, HEK293, calcium dye fluorescence, uHTS; calcium dye fluorescence (FLIPR); percent of saturating CRF peptide response; 0.46% of 350,000 active; CRF-binding protein / CRF receptor 2 complex (human); activation, % at 13.2 µM; AID 588473, 2011;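 active = activation of at least 50%, plus an integration ratio under a set limit after plate pattern correction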;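 note: plate controls were neutral control wells without compound for no effect and CRF at EC100 for full effect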
RTF Ca sens act = cardiac RTF calcium sensitivity activators, primary screen, biochemical, IANBD-TnC fluorescence, EC20 calcium; Troponin I, cardiac muscle (Homo sapiens) + Troponin T, cardiac muscle (Homo sapiens) + …; IANBD-labeled TnC RTF fluorescence at EC20 calcium; 0% EC20 calcium, 100% full calcium; activation, % at 7.2 µM; 0.24% of 340,000 active; AID 493008, 2010;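 active = activation above the mean over all tested compounds plus 3 SD, cut at about 30% in these data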;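 note: rise in fluorescence read as greater calcium sensitivity of cardiac thin filaments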
CRFBP-R2 block = antagonists of CRF-BP/CRF-R2 complex, primary screen, cell-based, HEK293, calcium dye fluorescence, uHTS; 0.59% of 350,000 active; AID 588475, 2011; inhibition, % at 11.8 µM; CRF-induced calcium fluorescence;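 active = inhibition of the ligand-induced calcium signal above about 50% at the single tested concentration, limit read from the data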
RTF Ca sens inh = cardiac RTF calcium sensitivity inhibitors, primary screen, biochemical, IANBD-TnC fluorescence, EC70 calcium; Troponin I, cardiac muscle (Homo sapiens) + Troponin T, cardiac muscle (Homo sapiens) + …; IANBD-labeled cardiac RTF, Ca2+ fluorescence; inhibition, % at 7.15 µM; 0.12% of 340,000 active;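 active = inhibition above the mean inhibition of all tested compounds plus 3 SD, cut at about 17% in these data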;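 note: assay run at fixed EC70 calcium of 1.6 mM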
RTF Ca inh conf = cardiac RTF calcium sensitivity inhibitors, confirmation, biochemical, fluorescence readout. shares compounds with RTF Ca sens inh. reconstituted cardiac thin filaments. inhibition, % at 7.15 µM. 8% of 360 active; in the data active = inhibition above about 18%
The depositor's hits bear a star; · = not tested or not shown.

SMILES	CRFR2-BP ag	RTF Ca sens act	CRFBP-R2 block	RTF Ca sens inh	others
C/C(=C\c1ccc(N(C)C)cc1)[N+](=O)[O-]	6	3	1	-6
Cc1ccc(N2C(=O)CC(=O)NC2=O)cc1	2	2	10	-3
CC1CCCCC12C(=O)NC(=O)NC2=O (stereo unspecified)	3	-5	-18	2
CC(C)CCC1(CN2CCCC2=O)C(=O)NC(=O)NC1=O	-1	2	-5	-1
O=C1NC(=O)C(=Cc2cn(CCOc3ccc4c(c3)OCO4)c3ccccc23)C(=O)N1	59*	159*	-57	-25
NP(=O)(Oc1ccc(Cl)cc1)Oc1ccc(Cl)cc1	3	-1	-2	12
Cc1nc2ccccc2c(=O)n1-c1ccc(F)cc1F	0	-6	-4	-6
COc1cc(O)c(C(=O)O)c(-c2cc(O)c(O)cc2C)c1	0	3	-7	-1
Cc1nc2ccccc2c(=O)n1-c1cc(F)ccc1F	-1	0	-2	28*	RTF Ca inh conf=-3
CN(C)C1=NP(N(C)C)(N(C)C)=NC(c2ccccc2)=N1	-1	-3	52*	6
CN(C(=O)Oc1ccc(C(=O)c2ccc(Cl)cc2)cc1)c1ccccc1	9	1	50*	-15
O=C(/C=C/c1c[nH]c2ccccc12)c1c(O)n(CCc2ccccc2)c(=O)[nH]c1=O	166*	·	-132	·
O=C(COc1ccccc1F)N1CCN(CCN2C(=O)c3cccc4cccc(c34)C2=O)CC1	0	-1	70*	1
CC(=O)N1CCC(N2CCCC(C(=O)c3cccc(Cl)c3)C2)CC1 (stereo unspecified)	2	2	67*	-4
O=c1[nH]c(O)c(N=Nc2cc([N+](=O)[O-])ccc2O)c(=O)[nH]1	0	-6	23	2
Cc1ccc(N2C(=O)CC(=O)NC2=O)c(C)c1	-1	0	57*	-7
COCCO[C@H]1CC[C@@]2(C)C(=CCC3C2CC[C@@]2(C)C3CC[C@]2(C)O)C1 (stereo partly specified)	-2	-3	-6	1
CN1/C(=C\C=Nc2ccccc2)C(C)(C)c2ccccc21	3	9	-16	-23
CC(=NCCC1=CCCCC1)c1c(O)[nH]c(=O)[nH]c1=O	0	2	8	-5
C#C[C@]1(O)CC[C@H]2[C@@H]3CCC4=Cc5nc6nc7ccccc7n6cc5C[C@]4(C)[C@H]3CC[C@@]21C	41	38*	-27	-37
CN1/C(=C\C=C2C(=O)NC(=O)NC2=O)C(C)(C)c2ccccc21	378*	109*	-383	-182
CN1C(=O)C(=Cc2ccc(Sc3ccccc3)o2)C(=O)N(C)C1=S	1	1	-3	-8
C[N+]12CCC(CC1)C(=C(c1ccccc1)c1ccccc1)C2	0	0	42	19*	RTF Ca inh conf=-2
O=C1CC(=O)N(Cc2ccccc2)C(=S)N1	4	-4	8	-3
Oc1c(Br)cc(Br)cc1Br	-1	0	1	-4
SMILES	CRFR2-BP ag	RTF Ca sens act	CRFBP-R2 block	RTF Ca sens inh	others
C[C@H]1CC[C@@H]2[C@@H](C)[C@H]3[C@H](C[C@H]4[C@@H]5CC=C6C[C@@H](O[C@@H]7O[C@H](CO)[C@H](O)[C@H](O[C@@H]8O[C@H](CO)[C@@H](O)[C@H](O)[C@H]8O)[C@H]7O[C@@H]7O[C@@H](C)[C@H](O)[C@@H](O)[C@H]7O)CC[C@]6(C)[C@H]5CC[C@]34C)N2C1	67*	9	-22	-13
Oc1c(Br)cc(-c2ccccc2)cc1Br	-2	-10	72*	0
O=C(N/N=C/c1c(O)n(CCC2=CCCCC2)c(=S)[nH]c1=O)c1ccccc1	1	3	55*	-6
CCN(C(=O)COC(=O)c1cn(C)c2ccccc12)c1ccc(F)cc1	-1	-2	-3	6
C=CCN1C(=O)/C(=C\c2ccc(N3CCOCC3)o2)C(=O)NC1=S	40	49*	-29	-41
O=C(N/N=C/c1c(O)n(CCC2=CCCCC2)c(=O)[nH]c1=O)c1ccccc1	2	2	25	5
CCCSc1nc(O)c(CC)c(=O)n1C(C)CC (stereo unspecified)	-1	4	0	-1
Oc1c(Br)c(Br)c(Br)c(Br)c1Br	-2	-14	58*	9
CCN(CC)c1ccc(/C=N/c2sc3c(c2C#N)C2CCN3CC2)c(O)c1	171*	146*	-160	-175
CN(C)c1ccc(/C=C/[N+](=O)[O-])cc1	101*	-1	-118	-18
CC1CCC2[C@@H](C)C(=O)OC3O[C@]4(C)CCC1C32OO4 (stereo partly specified)	-1	-5	4	-4
Cc1nn(CCC#N)c2c1P(=S)(N1CCCC1)OC(c1ccc(F)cc1)=N2 (stereo unspecified)	1	2	1	-6
CCN1C(=O)C(=Cc2ccc(N3CCOCC3)o2)C(=O)N(CC)C1=S	36	33*	-68	-32
CC1=CC(=O)OC2CC3OC4C[C@@H](C)C5OC6CC7O[C@]8(C)C/C=C\C9OC%10CC%11OC(CC(C)C%12OCCO%12)CC(O)[C@]%11(C)OC%10CC9OC8C[C@]7(C)O[C@]6(C)CCC5OC4C[C@]3(C)OC12 (stereo partly specified)	75*	-1	-32	7
CCCCCCCCCCOC(=O)CCN1CC1	8	2	51*	5
O=P(O)(O)Cc1ccccc1OP(=O)(c1ccccc1)c1ccccc1	2	1	-5	0
CNc1ccc2oc(C[C@H]3O[C@@]4(CC[C@H]3C)O[C@H]([C@H](C)C(=O)c3ccc[nH]3)[C@H](C)C[C@H]4C)nc2c1C(=O)O	211*	7	-229	0
CC1(C)CSC(=NCc2ccccc2)N1	191*	-1	4	2
CCN1/C(=C/C=C/C2=[N+](CC)c3ccccc3C2(C)C)C(C)(C)c2ccccc21	139*	·	-43	·
CN(C)CCc1nn[nH]n1	-1	-3	6	-7
COc1cccc(C(=O)C2CCCN(C3CCOCC3)C2)c1 (stereo unspecified)	1	1	2	8
Cc1cc(OC(=O)c2cccs2)c2c3c(c(=O)oc2c1)CCCC3	12	-2	52*	15
Cc1cc(OC(=O)c2ccco2)c2c3c(c(=O)oc2c1)CCCC3	0	-1	40	8
CN1C(=O)C(=Cc2ccc(N3CCOCC3)o2)C(=O)N(C)C1=S	239*	19	-201	-34
CC1=C(C)CC2(C(=O)NC(=S)NC2=O)C(C)C1 (stereo unspecified)	150*	2	-140	-6
